Source: article PMC4336329 (PLoS ONE, 2015)
The whole screen tested about 310,000 compounds, of which about 14,000 (4.5%) showed an effect of 50% or more. Effects have a minus sign here. Many of the other results were omitted from the sample, so strong results are more common in it than they were.

biological target: human ether-à-go-go-related gene (hERG) potassium channel (human, UniProt Q12809); assay: primary screen, population patch clamp on CHO cells stably expressing hERG; higher = less effect of the substance
Sequence (Q12809 whole entry, looked up): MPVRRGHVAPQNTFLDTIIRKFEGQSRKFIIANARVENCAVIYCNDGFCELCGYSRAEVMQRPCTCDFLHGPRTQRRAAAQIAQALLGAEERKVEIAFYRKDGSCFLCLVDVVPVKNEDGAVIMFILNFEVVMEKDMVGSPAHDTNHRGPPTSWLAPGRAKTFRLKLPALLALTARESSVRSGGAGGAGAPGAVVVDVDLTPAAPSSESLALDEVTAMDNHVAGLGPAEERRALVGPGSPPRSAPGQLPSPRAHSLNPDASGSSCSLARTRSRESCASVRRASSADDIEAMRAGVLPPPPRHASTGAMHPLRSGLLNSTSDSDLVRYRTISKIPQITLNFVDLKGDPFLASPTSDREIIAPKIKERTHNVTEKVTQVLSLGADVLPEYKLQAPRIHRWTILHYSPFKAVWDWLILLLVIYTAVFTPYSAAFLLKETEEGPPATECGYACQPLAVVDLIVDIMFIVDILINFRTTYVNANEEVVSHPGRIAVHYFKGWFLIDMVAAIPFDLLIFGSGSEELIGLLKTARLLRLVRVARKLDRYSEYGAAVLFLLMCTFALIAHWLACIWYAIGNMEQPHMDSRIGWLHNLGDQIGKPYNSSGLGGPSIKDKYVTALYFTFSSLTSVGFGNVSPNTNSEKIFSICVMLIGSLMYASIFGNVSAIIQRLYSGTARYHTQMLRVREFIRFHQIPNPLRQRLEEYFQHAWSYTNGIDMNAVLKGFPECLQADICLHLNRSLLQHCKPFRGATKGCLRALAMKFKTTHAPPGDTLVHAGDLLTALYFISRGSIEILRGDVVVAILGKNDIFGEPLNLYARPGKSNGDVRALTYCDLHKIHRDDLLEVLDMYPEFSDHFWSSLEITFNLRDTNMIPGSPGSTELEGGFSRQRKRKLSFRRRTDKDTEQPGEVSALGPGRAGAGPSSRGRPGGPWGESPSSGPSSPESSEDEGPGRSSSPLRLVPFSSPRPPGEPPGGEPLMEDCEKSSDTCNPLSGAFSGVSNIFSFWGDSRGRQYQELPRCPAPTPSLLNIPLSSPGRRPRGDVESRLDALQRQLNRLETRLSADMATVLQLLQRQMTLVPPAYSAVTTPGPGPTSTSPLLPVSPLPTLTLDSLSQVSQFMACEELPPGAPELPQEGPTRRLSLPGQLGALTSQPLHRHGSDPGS
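Also: peak tail current of the secondary pulse compared with the same well before compound.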

Row | Compound | hERG current change (%, negative = inhibition) at 10uM [%]
1 | Cc1ccccc1NC(=O)CSc1nnc(CNC(=O)c2ccc3c(c2)OCO3)n1C | 1.34
2 | COc1ccc(F)c(CN(C)CC2CCCN(CCc3ccc(F)cc3)C2)c1 (centres unmarked) | -73.4
3 | COc1ccc(CCN2C(=O)CC(Cc3ccccc3)C2=O)cc1OC (centres unmarked) | -17.2
4 | Cn1nnc2cc(C(=O)NCc3ccco3)ccc21 | 1.15
5 | CC1CCCCN1CCCNC(=O)c1nn(C)c2c1CS(=O)(=O)c1ccccc1-2 (centres unmarked) | -8.49
6 | Cc1ccc(OCCOCCN2CCCCC2)c([N+](=O)[O-])c1.O=C(O)C(=O)O | -37.5
7 | CCOC(=O)c1c(C)[nH]c(C(=O)COC(=O)CNS(=O)(=O)c2ccc(C)cc2)c1C | 11.8
8 | Br.C=CCN1C(c2ccccc2)=CS/C1=C(\C#N)c1nnc2n1CCCCC2 | -59.2
9 | CN(C)c1ccc(P(=O)(OC2CCCCC2)C(O)c2ccncc2)cc1 (centres unmarked) | 11.2
10 | Cc1ccc(CNc2nc(C)nc3sc4c(c23)CCC4)cc1 | -4.22
11 | COc1ccc(COC(=O)c2c(C)nn(-c3ccccc3)c2Cl)cc1 | 4.32
12 | C#CCN(C(=O)c1ccc(OC2CCN(Cc3ccccn3)CC2)cc1)C1CCCCC1 | -39.6
13 | O=C(CCCCCN1C(=O)c2cccc3cccc(c23)C1=O)NCCCO | -1.71
14 | COC(=O)c1ccc(OCCCCN2CC(C)OC(C)C2)cc1.O=C(O)C(=O)O (centres unmarked) | -20
15 | COc1ccc(CN2CCN(CC(=O)Nc3ccccc3C(=O)NC3CC3)CC2)cc1F | -91.3
16 | CCOCCCN1C(=O)C(=O)N(CC(=O)N2c3ccccc3NC(=O)CC2C)C1=O (centres unmarked) | 17.2
17 | COc1ccccc1-n1cc(CN2CCCC(CO)(Cc3cccc(Cl)c3)C2)cn1 (centres unmarked) | -49.5
18 | O=C(O)c1ccc(N/N=C/c2ccc(OC(=O)c3cccc(Cl)c3)cc2)cc1 | -9.22
19 | O=C(N/N=C\c1ccc(F)cc1)c1ccc(Cn2cc(Br)c([N+](=O)[O-])n2)o1 | -59.9
20 | C=CCn1c(O)c(C(CC)=Nc2cccc(C(=O)O)c2)c(=O)[nH]c1=O | 11.6
21 | Cc1ccc(C2=NNC(C(O)C(O)C(O)CO)S2)cc1 (centres unmarked) | 11.6
22 | Cc1cc(N2CCN(C)CC2)nc2ccc(NC(=S)N3CCC4(CC3)OCCO4)cc12 | -34
23 | COc1cccc(CNS(=O)(=O)c2cc(-c3cc(C)no3)ccc2C(C)C)c1 | -7.33

Row | Compound | hERG current change (%, negative = inhibition) at 10uM [%]
24 | CCCCCc1cc(=O)oc2c(C(CCN3CCCC3)c3cc(OC)c(OC)c(OC)c3)c(OC)cc(OC)c12 (centres unmarked) | -65.6
25 | NNC(=O)c1csc(-c2cccc(C(F)(F)F)c2)n1 | -30
26 | CCN1C=C(Cc2cccs2)C2=C(C1)C(c1cccs1)C(C#N)=C(N)O2 (centres unmarked) | -16.8
27 | O=S(=O)(c1cccc(F)c1)N1CCN(C(=S)NCc2ccccc2)CC1 | -0.89
28 | CCN(CC)C(=O)c1cc2c(=O)c3cc(Cl)ccc3oc2nc1C | -66.1
29 | Cc1cccc2c3c([nH]c12)CCN(C)C3 | 10
30 | COc1ccc(NC(=O)c2ccc(-c3ccc([N+](=O)[O-])cc3)o2)cc1OC | -64.9
31 | COC(=O)c1cccc(NC(=O)c2cnn(C)c2)c1 | 15.9
32 | COc1ccc(CN(CC(=O)NCc2ccc(F)cc2)C(=O)c2ccco2)cc1 | -61.7
33 | CCn1c(=O)c(C(=O)NNS(=O)(=O)c2ccc(NC(=O)OC)cc2)c(O)c2ccccc21 | -56.3
34 | Cc1ccccc1N/N=C/c1ccc(N2CCOCC2)cc1 | -2.55
35 | N#Cc1ccc(Cn2cc(C(=O)c3ccco3)c3ccccc32)cc1 | -76.7
36 | CC(=O)Nc1ccc(Oc2ccc(NC(C)=O)c(NC(C)=O)c2)cc1 | 1.5
37 | CCCOc1ccccc1C(=O)N(Cc1cccc(Br)c1)C1CCS(=O)(=O)C1 (centres unmarked) | -35.4
38 | COc1cccc(-c2nnc(SCC3CNC(=O)O3)n2-c2ccc(Cl)cc2)c1 (centres unmarked) | 8.33
39 | COc1cnc(-c2ccccc2)nc1Oc1cccc(C)c1C | -0.114
40 | Cc1ccc(C(=O)Nc2ccc(N3CCN(C(=O)c4ccco4)CC3)cc2)cc1 | 10.4
41 | O=C(C1CCCN(Cc2cccnc2)C1)N1CCCCC1.O=C(O)C(=O)O (centres unmarked) | 7.77
42 | COc1cc(NC(=O)CCN2CCN(c3ccccc3F)CC2)cc(OC)c1 | -56.6
43 | O=C(Nc1cccc(F)c1)c1cccnc1 | 3.96
44 | CCCCn1c(O)c(C=NCCN2CCCCC2)c(=O)[nH]c1=O | -2.31
45 | CCCCCC(=O)Nc1cccc(C2=NOC3(C2)C[C@@H](C(N)=O)N(C(=O)c2ccc(Cl)cc2)C3)c1 (some centres unmarked) | -29.6
46 | CCCCN(C)CCNC(=O)c1cc2cc3ccc(OC)cc3nc2o1 | -43

Row | Compound | hERG current change (%, negative = inhibition) at 10uM [%]
47 | CS(=O)(=O)NNC(=O)Cn1nnc(-c2ccc(OCc3ccccc3Cl)cc2)n1 | 18
48 | Cc1ccc(S(=O)(=O)N2CCOC2CNC(=O)C(=O)NCc2ccccc2)cc1 (centres unmarked) | -10.3
49 | Cc1ccc(C)c(N(C(=O)CNC(=O)c2ccco2)C(C(=O)NC2CCCCC2)c2cccnc2)c1 (centres unmarked) | 15.3
50 | Cc1noc(/C=C/N(C)C)c1S(=O)(=O)N1CCCC(C(=O)N2CCc3ccccc32)C1 (centres unmarked) | 13
51 | CN(C)C(=O)COC(=O)c1ccccc1NC(=O)c1ccco1 | -15.7
52 | CCN1CCN(C(c2cccs2)C(C)NC(=O)NC2CCCCC2)CC1 (centres unmarked) | -45.5
53 | COc1ccc(NC(=O)CN(C)C2CCCCC2)cc1Cl | -55
54 | Cn1c(=O)[nH]c(=O)c2c1nc(SCCN1CCOCC1)n2CCCc1ccccc1 | -46.9
55 | O=C(C1CC(=O)N(c2ccc(F)cc2)C1)N1CCOCC1 (centres unmarked) | 1.27
56 | Cc1ccc(-n2cc[nH]c2=S)cc1C | 22.7
57 | COc1ccc(C(=O)N2CCC(C(=O)c3ccc(F)cc3)CC2)cc1 | -70.2
58 | Cc1ccc(C(=O)N/C(=C\c2cccs2)C(=O)NCCCn2ccnc2)cc1 | -70.3
59 | CN(CC(=O)Nc1cccc(F)c1)C(=O)c1ccc(N2CCCCC2)c([N+](=O)[O-])c1 | -8.94
60 | CCOc1ccc(C(C)(C)C)cc1S(=O)(=O)Nc1ccncc1 | 17
61 | COc1ccccc1N1CCN(Cc2nc(N)nc(Nc3ccc(C)c(Cl)c3)n2)CC1 | -75.5
62 | O=C(Nc1cccc(C(F)(F)F)c1)c1cc[n+]([O-])cc1 | 21.2
63 | Cc1[nH]c(C)c(S(=O)(=O)N(C)Cc2ccccc2)c1C(=O)N1CCCC1 | 15.2
64 | CCOC(=O)C1=NN(C(=O)c2cccc(Br)c2)C(O)(C(C)(C)C)C1 (centres unmarked) | -57.6
65 | O=C(C1CCC(=O)N(C2CCCC2)C1)N1CCN(c2ccccc2Cl)CC1 (centres unmarked) | -15.8
66 | CCCCn1c(O)c(C(C)=NCCN2CCCCC2)c(=O)[nH]c1=O | -21.7
67 | CS(=O)(=O)Cc1ccc(C(=O)NC2CCN(Cc3ccccc3)C2)cc1 (centres unmarked) | -5.28
68 | CN(CC(=O)Nc1ccc(F)c(F)c1F)C(=O)C1CCC1 | 9.13
69 | N#Cc1nc(-c2ccc(F)cc2)oc1NCCCn1ccnc1 | -49.3

Row | Compound | hERG current change (%, negative = inhibition) at 10uM [%]
70 | Clc1ccc(-n2ncc3c(NCCCn4ccnc4)ncnc32)cc1 | -26.1
71 | Cc1ccc(NC(=O)C2CCC(=O)N2C(=O)OCc2ccccc2)cc1 (centres unmarked) | -23.5
72 | O=S(=O)(c1ccc(-n2cnnn2)cc1)N1CCN(c2ccccc2F)CC1 | -3.2
73 | O=C(NC1CC2CCCC(C1)N2Cc1ccc(F)cc1)c1ccc(F)cc1 (centres unmarked) | -70.8
74 | CCOC(=O)c1[nH]cnc1C(=O)O | -2.12
75 | CC1CC(C)CN(CCOc2ccc(Cl)cc2Cl)C1.O=C(O)C(=O)O (centres unmarked) | -67.3
76 | CC(Oc1ccccc1)c1nnc(N)s1 (centres unmarked) | -1.12
77 | COc1cccc(/C=C/C(=O)NNC(=O)c2ccncc2)c1 | -20.5
78 | ONC(=Nc1ccccc1)c1ccccc1Cl | 2.37
79 | Cc1cccc(OCCCCn2c(CO)nc3ccccc32)c1 | -5.5
80 | O=C(NNc1nc(-c2ccccc2)cs1)c1ccccc1 | 3.27
81 | COc1cccc(CC2(CO)CCCN(Cc3ccccc3-c3ccco3)C2)c1 (centres unmarked) | -75.8
82 | O=[N+]([O-])c1ccc(N2CCN(c3ccc(O)cc3)CC2)c(Cl)c1 | -3.4
83 | Cc1ccc(N(CC(=O)NC2CCCCC2)C(=O)CCC(=O)Nc2nccs2)cc1 | -4.93
84 | Cc1ccc(F)cc1NC(=O)CSCc1c(C)noc1C | -3.15
85 | CCN(CC)S(=O)(=O)c1cccc(C(=O)N/N=C/c2ccc(O)c(O)c2O)c1 | 11.4
86 | COC(=O)c1ccc(N2CCN(CC(=O)c3ccc(-c4ccccc4)cc3)CC2)c([N+](=O)[O-])c1 | 8.75
87 | COc1ccc(C2=NS(=O)(=O)N(C)C(C(=O)N(C)Cc3ccccc3)=C2)cc1OC | -6.75
88 | CCCCn1c(O)c(C=NC2CCCCC2N)c(=O)[nH]c1=O (centres unmarked) | 5.96
89 | O=C(COC(=O)c1ncc(Cl)c(Cl)c1Cl)NCc1ccccc1 | 2.42
90 | CC(C)N(Cc1ccccc1)C(=S)Nc1ccc(OC(F)F)cc1 | -56.7
91 | Cc1ccc(CN2CC(C(=O)N3CCN(S(=O)(=O)c4c(F)cccc4F)CC3)CC2=O)cc1 (centres unmarked) | -2.83
92 | CCC(=O)Oc1cccc(C(=O)Nc2cccc(NC(=O)c3ccco3)c2)c1 | -1.06
